Source: PubChem BioAssay
Values joined by “and” are separate entries in the source; they are usually repeats but may differ in a detail not shown here. Equal entries are not always repeated. Active and inactive are the calls of the source. Unless noted, no rule for the calls is given here.

How the values were obtained:
[1] = compounds altering viability of human ES cells (AID 493140); conditions: human embryonic stem cell survival screen; stronger effect = higher value;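 also: cells exposed to compounds for four days before counting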
[2] = stimulators of insulin release from INS-1E, primary screen, cell-based, 5 mM glucose, NPC library (AID 1117329;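 active = compound raises insulin release from rat beta cells at 5 mM glucose, no numeric limit stated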); conditions: rat INS-1E insulin secretion, at 10 µM, stronger effect = higher value
[3] = growth inhibition of GSK3B-pretreated HCT116 cells – cell-based, CellTiter-Glo, 0.2 to 20 µM (AID 1117336;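 active = compounds lowering colon cancer cell viability after pretreatment blocking the GSK3B kinase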); conditions: HCT116 viability after GSK3B inhibitor, at 20 µM, stronger effect = higher value
[4] = inhibition of endothelial tube formation, primary screen, imaging, VEGF stimulated, CD31 staining, tube area, NPC library (AID 1117340;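 active = compound that reduces growth-factor-driven endothelial tube area in a mixed cell culture, no cutoff stated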); conditions: VEGF-stimulated ADSC/ECFC co-culture, at 10 µM, stronger effect = higher value
[5] = GLP1 release stimulators, primary, NCI-H716, NPC library (AID 1117341;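 active = compound raises GLP1 secretion from the human gut endocrine cells, with no numeric limit stated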); conditions: NCI-H716 cells, at 10 µM, stronger effect = higher value
[6] = HCT116 colon cancer cell growth inhibition, primary screen, CellTiter-Glo luminescence, NPC library (AID 1117342;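 active = compounds that lower survival of HCT116 colon cancer cells in the luminescence readout, no numeric limit stated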); conditions: at 20 µM (top of the series)
[7] = reduced SW480 viability measured with CellTiter-Glo, NPC library, primary (AID 1117343;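 active = compounds that lower viability of the colon cancer cells in the luminescence readout, with no numeric limit stated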); conditions: CellTiter-Glo luminescence; at 20 µM (top of the series) unless noted
[8] = NPC library primary testing for decreased DLD-1 cell viability via CellTiter-Glo (AID 1117346;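 active = compounds that lower survival of DLD-1 colon cancer cells in the luminescence readout, no cutoff given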); conditions: DLD-1 viability, CellTiter-Glo luminescence; at 20 µM (top of the series)
[9] = molecular target: 6-phosphogluconate dehydrogenase, decarboxylating (Homo sapiens) (UniProt P52209); assay: inhibition of human phosphogluconate dehydrogenase – biochemical, recombinant enzyme, NADPH absorbance, primary screen (AID 1159550;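 active = at least 20% inhibition of 6-phosphogluconate dehydrogenase activity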); conditions: recombinant 6PGD, NADPH absorbance 341 nm; at 10 µM; stronger effect = higher value
Sequence of 6-phosphogluconate dehydrogenase, decarboxylating (Homo sapiens) (P52209 whole entry, looked up): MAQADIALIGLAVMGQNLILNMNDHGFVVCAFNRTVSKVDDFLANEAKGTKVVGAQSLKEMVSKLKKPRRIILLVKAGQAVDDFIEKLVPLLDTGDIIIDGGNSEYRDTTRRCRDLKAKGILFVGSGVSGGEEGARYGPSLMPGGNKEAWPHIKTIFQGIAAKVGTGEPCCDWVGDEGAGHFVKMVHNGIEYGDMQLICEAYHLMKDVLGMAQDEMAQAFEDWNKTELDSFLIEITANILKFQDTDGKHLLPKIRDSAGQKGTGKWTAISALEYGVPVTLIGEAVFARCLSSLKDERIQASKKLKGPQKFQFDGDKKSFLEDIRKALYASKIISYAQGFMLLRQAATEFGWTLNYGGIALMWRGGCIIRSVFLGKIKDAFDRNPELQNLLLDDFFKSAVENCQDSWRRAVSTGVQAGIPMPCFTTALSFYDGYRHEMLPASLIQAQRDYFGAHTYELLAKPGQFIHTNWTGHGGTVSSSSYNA

[10] = modulation of C. elegans fzo-1 (AID 1259413);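 also: fzo-1 mutant C. elegans worms in liquid wells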; conditions: C. elegans fzo-1 modulator screen, mean read-out; stronger effect = higher value
[11] = EMT-state selective cytotoxicity in co-culture – imaging, PC-3E GFP, TEM4-18 mCherry, primary screen (AID 1345086;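 active = compounds killing one labelled cell type while sparing the other, by normalised counts and ratio limits, not self-fluorescent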;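 as to all read-outs here: cells exposed to compound for 72 h before imaging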;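 as to red/green cell ratio (normalised): normalised mesenchymal count divided by normalised epithelial count so high means epithelial killing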); conditions: PC-3E GFP / TEM4-18 mCherry co-culture, imaging cell counts, at 1 µM; for red/green cell ratio (normalised): actives lie on both sides, counts scaled to control wells, 1 = unselective
[12] = MELAS cybrid and Rieske KO viability enhancers – cell-based, MELAS cybrids, Rieske KO mouse fibroblasts, CellTiter-Glo, primary screen (AID 1508586;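 active = mean z-score across replicates of 1.96 or higher in either the MELAS or the Rieske mutant cell line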;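 also: z relative to plate mean and SD of compound and empty wells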); conditions: low glucose
[13] = molecular target: NAD(+) hydrolase SARM1 (Homo sapiens) (UniProt Q6SZW1); assay: blocking NAD cleavage by SARM1 SAM-TIR – cell lysate, NAD-Glo luminescence (AID 1508614;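 active = compound whose remaining NAD level is above about 45 nM, limit read from the data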;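 also: higher remaining NAD means stronger inhibition of SARM1 NADase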); conditions: SAM-TIR HEK293T lysate NADase, at 1 µM, stronger effect = higher value
Sequence of NAD(+) hydrolase SARM1 (Homo sapiens) (Q6SZW1 whole entry, looked up, the tested form may be a part): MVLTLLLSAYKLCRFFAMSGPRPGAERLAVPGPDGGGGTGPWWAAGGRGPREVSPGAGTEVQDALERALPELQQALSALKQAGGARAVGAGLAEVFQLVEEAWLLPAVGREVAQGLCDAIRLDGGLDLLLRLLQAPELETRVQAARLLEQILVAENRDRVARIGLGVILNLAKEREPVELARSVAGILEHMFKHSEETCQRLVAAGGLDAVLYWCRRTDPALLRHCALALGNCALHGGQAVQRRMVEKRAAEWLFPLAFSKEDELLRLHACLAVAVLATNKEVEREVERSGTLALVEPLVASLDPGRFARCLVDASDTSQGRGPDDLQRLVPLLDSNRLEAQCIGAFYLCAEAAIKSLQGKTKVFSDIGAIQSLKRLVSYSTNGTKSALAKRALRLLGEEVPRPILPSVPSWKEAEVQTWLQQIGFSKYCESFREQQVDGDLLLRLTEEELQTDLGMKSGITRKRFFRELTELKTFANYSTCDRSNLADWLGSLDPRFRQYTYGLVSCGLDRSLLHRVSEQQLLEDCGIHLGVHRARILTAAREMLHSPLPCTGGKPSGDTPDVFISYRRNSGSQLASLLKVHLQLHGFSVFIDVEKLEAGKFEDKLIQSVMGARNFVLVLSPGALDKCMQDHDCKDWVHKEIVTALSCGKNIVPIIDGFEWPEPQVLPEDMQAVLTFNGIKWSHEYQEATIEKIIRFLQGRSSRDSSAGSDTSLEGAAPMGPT

[14] = molecular target: Mitogen-activated protein kinase 7 (Homo sapiens) (UniProt Q13164); assay: Gal4-ERK5 driven luciferase induction – cell-based, HTS, primary screen (AID 1508626;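 active = luciferase signal above three times the same-plate solvent-only control wells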;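 also: luciferase driven by Gal4-ERK5 fusion binding five Gal4 sites before minimal TATA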); conditions: HeLa Gal4-ERK5 transactivation, 18 h, at 5 µM, stronger effect = higher value
Sequence of Mitogen-activated protein kinase 7 (Homo sapiens) (Q13164 whole entry, looked up, the tested form may be a part): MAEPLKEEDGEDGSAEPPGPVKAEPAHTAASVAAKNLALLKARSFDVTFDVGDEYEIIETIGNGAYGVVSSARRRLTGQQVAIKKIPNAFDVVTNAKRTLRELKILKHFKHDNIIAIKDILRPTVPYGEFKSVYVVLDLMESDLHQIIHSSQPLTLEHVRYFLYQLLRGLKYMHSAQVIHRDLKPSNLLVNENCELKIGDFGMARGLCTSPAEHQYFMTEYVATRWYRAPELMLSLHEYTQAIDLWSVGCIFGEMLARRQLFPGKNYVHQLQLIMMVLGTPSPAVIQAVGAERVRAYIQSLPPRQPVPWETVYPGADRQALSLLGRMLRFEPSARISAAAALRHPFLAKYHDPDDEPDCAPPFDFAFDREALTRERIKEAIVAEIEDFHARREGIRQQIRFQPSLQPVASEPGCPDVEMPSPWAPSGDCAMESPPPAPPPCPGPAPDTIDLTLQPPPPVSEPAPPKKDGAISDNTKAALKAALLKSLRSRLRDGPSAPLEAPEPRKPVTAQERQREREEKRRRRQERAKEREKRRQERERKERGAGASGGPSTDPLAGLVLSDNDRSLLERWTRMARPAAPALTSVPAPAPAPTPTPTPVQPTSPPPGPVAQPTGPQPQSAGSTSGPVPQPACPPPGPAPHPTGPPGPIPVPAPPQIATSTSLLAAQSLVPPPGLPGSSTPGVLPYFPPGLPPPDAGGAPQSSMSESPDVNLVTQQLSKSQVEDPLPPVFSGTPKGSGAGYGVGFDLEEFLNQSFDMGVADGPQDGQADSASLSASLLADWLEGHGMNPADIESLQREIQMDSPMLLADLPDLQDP

[15] = galactose survival enhancers in mitochondrial complex I cybrids – cell-based, galactose medium, ATP luminescence, primary screen (AID 1645843;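 active = z-score of at least 1.8 in each of two replicates, scored against plate mean and spread of sample wells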;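 also: positive z means more ATP and so rescue of galactose-driven cybrid death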); conditions: complex I mutant cybrid cells, 72 h, stronger effect = higher value
[16] = blockers of cellular phospholipid synthesis – cell-based, LOPAC library, screen 4, primary screen (AID 1347384); conditions: animal cells, phospholipid biosynthesis inhibition screen; at 10 µM
[17] = Wnt pathway potentiators raising nuclear beta-catenin – imaging, WNT3A-conditioned medium, mouse C2C12, NPC library, primary screen (AID 1117326; in the data active = nuclear beta-catenin stimulation mostly above about 4.2%, no sharp cut-off; inactive = mostly below about 10%); conditions: stronger effect = higher value
[18] = viability loss with induced miR-34 in A549 – imaging, A549 dox-inducible miR-34, nuclei and caspase counts, primary screen (AID 1347080;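 active = compounds whose cell count with miR-34 switched on is under 0.7 times the count with it off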); conditions: A549 miR-34 inducible, Hoechst nuclei count, 48 h
[19] = measured here: epithelial PC-3E GFP cell survival
[20] = measured here: mesenchymal TEM4-18 mCherry cell survival
[21] = MELAS cybrid survival, CellTiter-Glo 48 h, stronger effect = higher value
[22] = Rieske KO mouse fibroblast survival, CellTiter-Glo 72 h
[23] = stronger effect = lower value, cell number ratio, induced over uninduced
[24] = measured here: relative caspase fold change +Dox/-Dox
[25] = measured here: total cells with miR-34 induction, stronger effect = lower value
[26] = measured here: total cells without miR-34 induction

COc1c2occc2cc2ccc(=O)oc12
survival [1]: 5.42 (inactive)
insulin secretion stimulation [2]: 1.9% (inactive)
viability decrease [3]: -33.7% (inactive)
tube area decrease [4]: 3.8% (inactive)
GLP1 secretion stimulation [5]: 2% (inactive)
inhibition of viability [6]: 8.3% (inactive)
viability decrease (inhibition) [7]: 26.9% (inactive)
viability decrease (inhibition) [8]: 8.4% (inactive)
inhibition [9]: 3.81% (inactive)
mean signal [10]: 248 (inactive)
red/green cell ratio (normalised) [11]: 1.15 (inactive)
normalised cell number [11, 19]: 0.84
normalised cell number [11, 20]: 0.96
z-score [12, 21]: -0.203 (inactive)
z-score [12, 22]: -0.0388
remaining NAD [13]: 10 nM (inactive)
luciferase signal [14]: 24 AU (inactive)
z-score [15]: 0.975 (inactive)

O=C(O)CCc1nc(-c2ccccc2)c(-c2ccccc2)o1
survival [1]: 5.67 (inactive)
insulin secretion stimulation [2]: 1.3% (inactive)
viability decrease [3]: -61.8% (inactive)
tube area decrease [4]: -17.6% (inactive)
GLP1 secretion stimulation [5]: 2.2% (inactive)
inhibition of viability [6]: 9.15% (inactive)
viability decrease (inhibition) [7]: 8.7% (inactive)
viability decrease (inhibition) [8]: -5.7% (inactive)
inhibition [9]: -3.27% (inactive)
mean signal [10]: 247 (inactive)
red/green cell ratio (normalised) [11]: 1.03 (inactive)
normalised cell number [11, 19]: 1.14
normalised cell number [11, 20]: 1.18
outcome [16]: inactive
z-score [12, 21]: -0.226 (inactive) and -0.656 (inactive)
z-score [12, 22]: -0.145 and -0.466
remaining NAD [13]: 10 nM (inactive)
luciferase signal [14]: 44 AU (inactive)
z-score [15]: 0.9 (inactive) and 1.19 (inactive)

CCN(CC)CCOc1ccc(Cc2ccccc2)cc1
nuclear beta-catenin stimulation ([17]; at 10 µM): 2.1% (inactive)
nuclear beta-catenin stimulation ([17]; stimulation, at 2 µM): 14.6%
viability decrease [3]: 67.3% (active)
inhibition of viability [6]: 67.4% (active)
viability decrease (inhibition) [7]: 83.4% (active)
viability decrease (inhibition) [8]: 55.9% (active)
fold change [18, 23]: 0.97 (inactive)
fold change [18, 24]: 0.737
cell count [18, 25]: 8340
cell count [18, 26]: 8600
z-score [15]: -0.96 (inactive)

Cc1cc(-n2nc3ccc(Cl)cc3n2)c(O)c(C(C)(C)C)c1
nuclear beta-catenin stimulation ([17]; at 10 µM): 3.3% (inactive)
nuclear beta-catenin stimulation ([17]; stimulation, at 2 µM): 10.1%
viability decrease [3]: 29.7% (inactive)
inhibition of viability [6]: 22.8% (inactive)
viability decrease (inhibition) [7]: 1.3% (inactive)
viability decrease (inhibition) [8]: 8% (inactive)

Cc1cc(NS(=O)(=O)c2ccc(N)cc2)no1
survival [1]: 30.6 (inactive)
insulin secretion stimulation [2]: -2.1% (inactive)
viability decrease [3]: 1.7% (inactive)
tube area decrease [4]: 1.9% (inactive)
GLP1 secretion stimulation [5]: 1.9% (inactive)
inhibition of viability [6]: -6.5% (inactive)
viability decrease (inhibition) [7]: -7.9% (inactive)
viability decrease (inhibition) [8]: 3.95% (inactive)
inhibition [9]: 11.1% (inactive)
mean signal [10]: 252 (inactive)
red/green cell ratio (normalised) [11]: 1.25 (inactive)
normalised cell number [11, 19]: 1.05
normalised cell number [11, 20]: 1.32
z-score [12, 21]: -0.296 (inactive) and -0.181 (inactive)
z-score [12, 22]: -0.35 and -0.048
remaining NAD [13]: 10 nM (inactive)
luciferase signal [14]: 64 AU (inactive)
z-score [15]: 0.255 (inactive)

COC(=O)C1=C(C)NC(C)=C(C(=O)OC)C1c1ccccc1[N+](=O)[O-]
survival [1]: 26.5 (inactive)
insulin secretion stimulation [2]: 11.4% (inactive)
viability decrease [3]: 77.9% (active)
tube area decrease [4]: 1.2% (inactive)
GLP1 secretion stimulation [5]: 4.4% (inactive)
inhibition of viability [6]: 58.7% (active)
viability decrease (inhibition) [7]: 136% (active)
viability decrease (inhibition) [8]: 93.1% (active)
inhibition [9]: -13.6% (inactive)
mean signal [10]: 242 (inactive)
red/green cell ratio (normalised) [11]: 0.87 (inactive)
normalised cell number [11, 19]: 1.03
normalised cell number [11, 20]: 0.9
outcome [16]: inactive
z-score [12, 21]: -0.44 (inactive) and 1.42 (inactive) and -0.699 (inactive)
z-score [12, 22]: 0.0615 and 0.566 and -0.497
remaining NAD [13]: 10 nM (inactive)
luciferase signal [14]: 52 AU (inactive)

N=c1nc(N2CCCCC2)cc(N)n1O
survival [1]: 23.2 (inactive)
nuclear beta-catenin stimulation ([17]; at 10 µM): 0.1% (inactive)
nuclear beta-catenin stimulation ([17]; stimulation, at 2 µM): 8.6%
viability decrease [3]: 3.1% (inactive)
inhibition of viability [6]: 10.8% (inactive)
viability decrease (inhibition) [7]: -3.9% (inactive)
viability decrease (inhibition) [8]: 7.1% (inactive)
inhibition [9]: 0.805% (inactive)
mean signal [10]: 252 (inactive)
red/green cell ratio (normalised) [11]: 1.27 (inactive)
normalised cell number [11, 19]: 1.08
normalised cell number [11, 20]: 1.37
outcome [16]: inactive
z-score [12, 21]: -0.417 (inactive) and -0.443 (inactive)
z-score [12, 22]: 0.0783 and -0.248
remaining NAD [13]: 10 nM (inactive)
luciferase signal [14]: 44 AU (inactive)

C[C@@H](c1ncncc1F)C(O)(Cn1cncn1)c1ccc(F)cc1F (some centres undefined)
insulin secretion stimulation [2]: 3.8% (inactive)
viability decrease [3]: -3.3% (inactive)
tube area decrease [4]: -5.2% (inactive)
GLP1 secretion stimulation [5]: -0.7% (inactive)
inhibition of viability [6]: 11.9% (inactive)
viability decrease (inhibition) [7]: 4.6% (inactive)
viability decrease (inhibition) [8]: -4.3% (inactive)

COc1cc(Cc2cnc(N)nc2N)cc(OC)c1OC
survival [1]: 17.1 (inactive)
insulin secretion stimulation [2]: -1.7% (inactive)
viability decrease [3]: -3% (inactive)
tube area decrease [4]: 2% (inactive)
GLP1 secretion stimulation [5]: 4.6% (inactive)
inhibition of viability [6]: 28.8% (inactive)
viability decrease (inhibition) [7]: 39.7% (inactive)
viability decrease (inhibition) [8]: 9.15% (inactive)
inhibition [9]: -0.293% (inactive)
mean signal [10]: 243 (inactive)
red/green cell ratio (normalised) [11]: 1.12 (inactive)
normalised cell number [11, 19]: 0.91
normalised cell number [11, 20]: 1.02
outcome [16]: inactive
z-score [12, 21]: -0.0749 (inactive) and 0.787 (inactive) and 0.308 (inactive)
z-score [12, 22]: -0.219 and -0.384 and -0.669
remaining NAD [13]: 10 nM (inactive)
luciferase signal [14]: 48 AU (inactive)
z-score [15]: 0.49 (inactive) and 0.045 (inactive) and 0.71 (inactive)

O=C1CN(/N=C/c2ccc([N+](=O)[O-])o2)C(=O)N1
survival [1]: 10.8 (inactive)
insulin secretion stimulation [2]: -2.7% (inactive)
viability decrease [3]: 26.8% (inactive)
tube area decrease [4]: -36% (inactive)
GLP1 secretion stimulation [5]: -0.3% (inactive)
inhibition of viability [6]: 18.2% (inactive)
viability decrease (inhibition) [7]: 46.4% (active)
viability decrease (inhibition) [8]: 8.55% (inactive)
inhibition [9]: -10.5% (inactive)
mean signal [10]: 245 (inactive)
red/green cell ratio (normalised) [11]: 0.97 (inactive)
normalised cell number [11, 19]: 1.08
normalised cell number [11, 20]: 1.05
fold change [18, 23]: 0.928 (inactive) and 0.958 (inactive)
fold change [18, 24]: 1.23 and 1.67
cell count [18, 25]: 8440 and 12500
cell count [18, 26]: 9100 and 13100
z-score [12, 21]: -2.68 (inactive)
z-score [12, 22]: -2.1
remaining NAD [13]: 10 nM (inactive)
luciferase signal [14]: 40 AU (inactive)
